About 7,900 targets were measured; listed, in parts, are those with a hit and a random draw of the rest. About 0.6% of all pairs of compound and target were hits.
compound: C1=CC2=C(C=CC(=C2)/C=C\3/C(=O)NC(=NCC4=CC=CS4)S3)N=C1; test: log2 fold change, soluble protein after heating vs DMSO (PISA); higher = thermal stabilisation; K562 cells, 10 uM, 30 min; active = over 0.2 and 3.5 SD of the protein, either way, in both replicates (recomputed)
How it was run: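 For each measurement, 10 μM compound was applied for 30 min to K562 cells at 2×10^6 cells/mL. Aliquots were heated for 3 min across 48°C-58°C, pooled, and extracted in PBS with 0.5% NP-40 at 4°C; the supernatant after 21,000xg for 90 min was soluble protein. This was quantified by TMTpro 16plex LC-MS/MS with channel sums equalised, and thermal stability was reported relative to control samples from duplicates, on a log2 fold-change scale.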

Sequence of UniProt O60264 (O60264 whole entry, looked up): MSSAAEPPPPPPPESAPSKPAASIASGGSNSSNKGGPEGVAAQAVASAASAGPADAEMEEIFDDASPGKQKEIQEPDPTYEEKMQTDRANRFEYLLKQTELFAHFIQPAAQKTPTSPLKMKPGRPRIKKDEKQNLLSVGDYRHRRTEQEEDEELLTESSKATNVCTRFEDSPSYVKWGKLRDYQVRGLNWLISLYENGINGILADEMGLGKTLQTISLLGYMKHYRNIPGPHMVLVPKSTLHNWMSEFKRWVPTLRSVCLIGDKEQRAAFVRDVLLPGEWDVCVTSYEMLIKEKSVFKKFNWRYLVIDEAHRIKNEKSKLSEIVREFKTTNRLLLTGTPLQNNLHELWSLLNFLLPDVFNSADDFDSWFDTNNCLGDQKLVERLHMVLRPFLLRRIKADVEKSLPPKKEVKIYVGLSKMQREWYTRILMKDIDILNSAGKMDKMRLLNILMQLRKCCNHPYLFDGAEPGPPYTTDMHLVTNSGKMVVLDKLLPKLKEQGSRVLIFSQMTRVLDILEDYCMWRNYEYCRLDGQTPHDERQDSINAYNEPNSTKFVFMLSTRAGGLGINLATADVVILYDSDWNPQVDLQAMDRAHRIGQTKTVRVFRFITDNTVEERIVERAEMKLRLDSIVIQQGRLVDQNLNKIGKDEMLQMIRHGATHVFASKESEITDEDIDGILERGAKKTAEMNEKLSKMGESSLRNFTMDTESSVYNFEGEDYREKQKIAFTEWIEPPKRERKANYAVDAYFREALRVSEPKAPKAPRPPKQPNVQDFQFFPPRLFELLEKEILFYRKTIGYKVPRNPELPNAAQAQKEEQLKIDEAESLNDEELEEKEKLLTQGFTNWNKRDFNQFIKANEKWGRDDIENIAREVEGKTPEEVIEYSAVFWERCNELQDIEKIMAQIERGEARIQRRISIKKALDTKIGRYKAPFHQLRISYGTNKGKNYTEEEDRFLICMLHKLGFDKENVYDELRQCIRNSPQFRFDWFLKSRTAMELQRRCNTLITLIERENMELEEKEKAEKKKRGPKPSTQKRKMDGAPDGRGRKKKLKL
Sequence of UniProt Q5T5C0 (Q5T5C0 whole entry, looked up): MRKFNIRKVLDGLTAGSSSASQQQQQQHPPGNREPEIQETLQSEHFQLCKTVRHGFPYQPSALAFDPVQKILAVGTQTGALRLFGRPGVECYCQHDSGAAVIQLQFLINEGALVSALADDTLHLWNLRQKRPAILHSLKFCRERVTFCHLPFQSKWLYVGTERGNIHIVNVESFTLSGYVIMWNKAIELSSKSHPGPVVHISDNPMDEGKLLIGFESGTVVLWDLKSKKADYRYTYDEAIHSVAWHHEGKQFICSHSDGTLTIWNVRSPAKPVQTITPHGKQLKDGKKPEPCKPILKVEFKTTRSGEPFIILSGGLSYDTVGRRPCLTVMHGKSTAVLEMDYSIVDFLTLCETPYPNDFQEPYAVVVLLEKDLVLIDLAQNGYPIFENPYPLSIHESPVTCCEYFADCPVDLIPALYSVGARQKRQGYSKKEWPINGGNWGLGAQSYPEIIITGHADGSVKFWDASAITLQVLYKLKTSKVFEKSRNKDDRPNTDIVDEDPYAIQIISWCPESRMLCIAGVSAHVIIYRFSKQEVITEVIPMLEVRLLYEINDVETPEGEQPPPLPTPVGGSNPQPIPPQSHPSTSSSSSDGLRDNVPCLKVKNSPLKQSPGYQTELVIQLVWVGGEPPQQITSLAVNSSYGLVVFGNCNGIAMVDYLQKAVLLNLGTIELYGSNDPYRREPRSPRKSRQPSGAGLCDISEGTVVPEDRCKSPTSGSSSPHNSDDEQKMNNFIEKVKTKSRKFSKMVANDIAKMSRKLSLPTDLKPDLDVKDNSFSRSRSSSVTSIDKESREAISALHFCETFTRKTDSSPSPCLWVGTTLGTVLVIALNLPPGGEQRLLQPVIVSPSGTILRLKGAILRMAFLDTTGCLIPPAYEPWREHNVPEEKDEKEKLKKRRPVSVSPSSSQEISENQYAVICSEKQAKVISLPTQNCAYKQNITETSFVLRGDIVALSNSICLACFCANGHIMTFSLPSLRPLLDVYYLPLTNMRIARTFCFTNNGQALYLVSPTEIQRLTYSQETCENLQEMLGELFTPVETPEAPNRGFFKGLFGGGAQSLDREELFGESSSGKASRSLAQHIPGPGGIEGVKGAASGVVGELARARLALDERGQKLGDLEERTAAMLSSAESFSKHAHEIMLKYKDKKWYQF
Sequence of UniProt Q16385 (Q16385 whole entry, looked up): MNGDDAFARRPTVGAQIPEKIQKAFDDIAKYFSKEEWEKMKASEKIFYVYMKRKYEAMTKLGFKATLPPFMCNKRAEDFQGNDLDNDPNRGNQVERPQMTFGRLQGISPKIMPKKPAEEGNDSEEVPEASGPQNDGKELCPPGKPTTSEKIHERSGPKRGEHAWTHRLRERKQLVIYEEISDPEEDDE
Sequence of UniProt O15198 (O15198 whole entry, looked up): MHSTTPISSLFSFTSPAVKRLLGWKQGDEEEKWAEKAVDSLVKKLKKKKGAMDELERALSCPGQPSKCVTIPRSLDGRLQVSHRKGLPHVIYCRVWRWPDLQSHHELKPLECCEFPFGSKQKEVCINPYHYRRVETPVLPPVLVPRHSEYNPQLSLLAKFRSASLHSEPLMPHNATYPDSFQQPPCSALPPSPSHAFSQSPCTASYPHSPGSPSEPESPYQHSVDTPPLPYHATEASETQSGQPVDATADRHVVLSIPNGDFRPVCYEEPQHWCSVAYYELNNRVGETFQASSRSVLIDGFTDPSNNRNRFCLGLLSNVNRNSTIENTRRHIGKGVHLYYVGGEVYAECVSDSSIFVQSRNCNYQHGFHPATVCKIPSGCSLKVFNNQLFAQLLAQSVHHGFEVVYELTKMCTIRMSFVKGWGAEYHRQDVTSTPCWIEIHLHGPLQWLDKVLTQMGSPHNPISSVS
Sequence of UniProt Q8TCT7 (Q8TCT7 whole entry, looked up): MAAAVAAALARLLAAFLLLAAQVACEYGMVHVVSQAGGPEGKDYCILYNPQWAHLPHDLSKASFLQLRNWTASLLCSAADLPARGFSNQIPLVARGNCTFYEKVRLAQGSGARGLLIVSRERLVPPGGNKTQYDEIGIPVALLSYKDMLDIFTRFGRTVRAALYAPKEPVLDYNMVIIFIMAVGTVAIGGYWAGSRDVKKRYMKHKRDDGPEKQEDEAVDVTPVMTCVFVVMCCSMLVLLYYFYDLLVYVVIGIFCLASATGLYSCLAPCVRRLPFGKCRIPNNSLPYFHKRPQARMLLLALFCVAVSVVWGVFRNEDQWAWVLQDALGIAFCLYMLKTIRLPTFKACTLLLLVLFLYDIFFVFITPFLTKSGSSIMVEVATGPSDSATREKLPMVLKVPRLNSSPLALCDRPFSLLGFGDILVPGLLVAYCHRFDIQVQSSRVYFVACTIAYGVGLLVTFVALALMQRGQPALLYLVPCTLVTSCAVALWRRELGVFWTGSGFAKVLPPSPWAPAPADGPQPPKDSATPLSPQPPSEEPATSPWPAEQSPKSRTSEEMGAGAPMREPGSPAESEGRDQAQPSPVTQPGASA
Sequence of UniProt O60271 (O60271 whole entry, looked up): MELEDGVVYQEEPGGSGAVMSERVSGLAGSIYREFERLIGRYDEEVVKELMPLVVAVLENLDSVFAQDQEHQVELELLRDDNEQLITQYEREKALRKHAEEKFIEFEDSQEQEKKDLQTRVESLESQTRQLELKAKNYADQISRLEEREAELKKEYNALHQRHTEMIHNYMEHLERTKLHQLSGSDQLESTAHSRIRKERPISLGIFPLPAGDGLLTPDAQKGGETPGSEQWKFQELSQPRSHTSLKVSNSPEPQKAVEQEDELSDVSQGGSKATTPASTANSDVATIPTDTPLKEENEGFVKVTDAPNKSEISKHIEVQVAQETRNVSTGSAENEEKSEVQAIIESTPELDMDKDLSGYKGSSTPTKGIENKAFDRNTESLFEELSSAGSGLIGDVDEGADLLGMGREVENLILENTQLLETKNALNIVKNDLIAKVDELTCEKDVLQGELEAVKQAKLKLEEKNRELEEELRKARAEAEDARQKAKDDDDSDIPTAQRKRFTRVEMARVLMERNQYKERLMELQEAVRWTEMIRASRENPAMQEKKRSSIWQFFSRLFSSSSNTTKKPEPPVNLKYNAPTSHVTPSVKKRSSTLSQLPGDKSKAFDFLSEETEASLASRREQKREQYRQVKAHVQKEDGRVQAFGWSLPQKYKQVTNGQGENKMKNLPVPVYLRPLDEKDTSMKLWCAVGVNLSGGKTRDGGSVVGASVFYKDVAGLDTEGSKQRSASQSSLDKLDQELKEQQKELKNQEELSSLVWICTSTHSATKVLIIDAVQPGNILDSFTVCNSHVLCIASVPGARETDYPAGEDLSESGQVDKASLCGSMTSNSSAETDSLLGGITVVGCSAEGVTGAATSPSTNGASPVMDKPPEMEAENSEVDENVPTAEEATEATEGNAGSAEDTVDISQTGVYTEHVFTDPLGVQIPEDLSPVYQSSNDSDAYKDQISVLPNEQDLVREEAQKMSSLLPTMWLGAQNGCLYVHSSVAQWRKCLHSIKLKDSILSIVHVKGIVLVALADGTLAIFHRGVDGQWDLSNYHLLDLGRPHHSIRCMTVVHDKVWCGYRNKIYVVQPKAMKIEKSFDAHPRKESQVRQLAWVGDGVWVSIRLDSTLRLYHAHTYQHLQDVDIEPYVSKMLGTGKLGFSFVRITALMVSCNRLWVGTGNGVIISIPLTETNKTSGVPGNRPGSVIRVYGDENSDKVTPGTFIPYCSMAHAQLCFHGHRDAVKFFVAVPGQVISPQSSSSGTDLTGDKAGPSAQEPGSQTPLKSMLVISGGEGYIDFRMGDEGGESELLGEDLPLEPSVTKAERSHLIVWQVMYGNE
Sequence of UniProt Q15526 (Q15526 whole entry, looked up): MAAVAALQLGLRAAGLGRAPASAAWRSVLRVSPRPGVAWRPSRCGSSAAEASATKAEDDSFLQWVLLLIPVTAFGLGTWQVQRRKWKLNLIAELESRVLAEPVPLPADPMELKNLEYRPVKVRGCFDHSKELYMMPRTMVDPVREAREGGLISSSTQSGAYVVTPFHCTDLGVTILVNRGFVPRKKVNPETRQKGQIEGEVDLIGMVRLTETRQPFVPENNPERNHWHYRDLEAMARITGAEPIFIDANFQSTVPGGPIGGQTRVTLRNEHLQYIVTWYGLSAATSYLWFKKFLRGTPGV

log2 fold change, inactive:
TBC1D23 (UniProt Q9NUY8) 0.071
TFB2M (UniProt Q9H5Q4) 0.016
TGFBRAP1 (UniProt Q8WUH2) 0.084
SNX9 (UniProt Q9Y5X1) 0.004
THRAP3 (UniProt Q9Y2W1) -0.094
SRRM2 (UniProt Q9UQ35) -0.123
SSX2 (UniProt Q16385) 0.175
SMAP (UniProt O00193) -0.063
SMARCA5 (UniProt O60264) -0.012
SPAG9 (UniProt O60271) 0.028
SURF1 (UniProt Q15526) -0.045
TANGO6 (UniProt Q9C0B7) -0.001
SYNE1 (UniProt Q8NF91) 0.132
STAM2 (UniProt O75886) 0.022
SRSF2 (UniProt Q01130) -0.029
SMAD9 (UniProt O15198) 0
SPPL2B (UniProt Q8TCT7) 0.081
SUOX (UniProt P51687) 0.027
SPART (UniProt Q8N0X7) 0.07
TLK1 (UniProt Q9UKI8) 0.042
STXBP5 (UniProt Q5T5C0) 0.094
TCOF1 isoform 4 (UniProt Q13428) -0.002
TERF2IP (UniProt Q9NYB0) 0.022
TARS2 (UniProt Q9BW92) 0.086

Reference: the supplement of paper PMC10849652
